Legend:
Experiment in all cases: DAPPL (digital affinity profiling via proximity ligation, sequencing); 10 mM Tris-HCl pH 7.5, 50 mM NaCl, 1 mM DTT, 4% glycerol, room temperature, 30 min; GST-TFs on glutathione beads, 16-mer random dsDNA library, 0.1% formaldehyde crosslink after washing; high values mean tight binding
Conditions in all cases: protein: recombinant; tags: N-terminal GST; dsDNA, one strand shown
[1] = target: T1, ERF (Homo sapiens, UniProt P50548 1-548)
T1 sequence: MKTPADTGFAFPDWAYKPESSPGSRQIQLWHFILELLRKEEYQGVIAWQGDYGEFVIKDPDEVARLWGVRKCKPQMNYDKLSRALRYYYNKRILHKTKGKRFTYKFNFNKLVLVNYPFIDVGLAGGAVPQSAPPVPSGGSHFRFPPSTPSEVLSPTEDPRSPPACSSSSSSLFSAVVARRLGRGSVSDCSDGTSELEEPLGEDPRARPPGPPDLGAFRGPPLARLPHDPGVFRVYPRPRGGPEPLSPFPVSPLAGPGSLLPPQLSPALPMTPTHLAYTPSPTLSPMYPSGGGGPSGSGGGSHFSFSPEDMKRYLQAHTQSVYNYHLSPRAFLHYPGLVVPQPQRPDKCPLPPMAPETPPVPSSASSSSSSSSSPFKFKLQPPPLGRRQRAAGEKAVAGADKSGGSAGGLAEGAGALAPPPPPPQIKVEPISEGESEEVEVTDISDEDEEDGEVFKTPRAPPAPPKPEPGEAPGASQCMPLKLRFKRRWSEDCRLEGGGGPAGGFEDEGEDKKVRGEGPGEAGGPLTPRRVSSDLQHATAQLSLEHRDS
In short: (§1)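 Binding signal is each hexamer's read frequency for a factor divided by its frequency in the tag-only sample. The factors were GST-fused human transcription factors from yeast, captured on glutathione beads, DNA-barcoded and pooled with that sample. Pools were incubated with 200 nmole of a random double-stranded 16-mer DNA library in Tris/NaCl/DTT/glycerol buffer at room temperature for 30 min, then washed, crosslinked with 0.1% formaldehyde, proximity-ligated with BsaI/T4 ligase (1 h, 37 °C), PCR-amplified and sequenced on an Illumina NextSeq500.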

[2] = target: T2, ETV3L (Homo sapiens, UniProt Q6ZN32 1-361)
T2 sequence: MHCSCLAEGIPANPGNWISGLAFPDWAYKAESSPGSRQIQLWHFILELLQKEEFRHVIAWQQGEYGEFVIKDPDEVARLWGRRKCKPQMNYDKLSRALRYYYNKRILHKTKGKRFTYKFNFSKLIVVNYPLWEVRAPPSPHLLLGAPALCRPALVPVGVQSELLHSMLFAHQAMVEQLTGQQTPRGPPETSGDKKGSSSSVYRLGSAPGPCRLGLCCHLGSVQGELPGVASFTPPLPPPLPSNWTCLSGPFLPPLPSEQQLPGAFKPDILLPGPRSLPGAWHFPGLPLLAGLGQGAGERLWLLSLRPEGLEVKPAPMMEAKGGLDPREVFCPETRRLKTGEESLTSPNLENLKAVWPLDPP
In short: as §1

[3] = target: T3, ETS2 (Homo sapiens, UniProt P15036 1-469)
T3 sequence: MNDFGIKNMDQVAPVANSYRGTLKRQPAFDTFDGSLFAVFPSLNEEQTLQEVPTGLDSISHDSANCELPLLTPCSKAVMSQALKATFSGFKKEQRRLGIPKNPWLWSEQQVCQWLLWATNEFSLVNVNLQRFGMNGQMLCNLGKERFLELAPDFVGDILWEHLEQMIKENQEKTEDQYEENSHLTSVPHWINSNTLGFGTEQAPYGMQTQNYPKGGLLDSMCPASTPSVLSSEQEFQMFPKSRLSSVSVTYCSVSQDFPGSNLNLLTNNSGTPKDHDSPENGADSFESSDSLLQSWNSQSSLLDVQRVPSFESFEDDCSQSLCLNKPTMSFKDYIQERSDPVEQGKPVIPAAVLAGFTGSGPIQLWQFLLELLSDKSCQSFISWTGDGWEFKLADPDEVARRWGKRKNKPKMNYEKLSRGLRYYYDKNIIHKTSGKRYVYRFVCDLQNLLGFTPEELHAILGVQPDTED
In short: as §1

[4] = target: T4, SPDEF (Homo sapiens, UniProt O95238 1-335)
T4 sequence: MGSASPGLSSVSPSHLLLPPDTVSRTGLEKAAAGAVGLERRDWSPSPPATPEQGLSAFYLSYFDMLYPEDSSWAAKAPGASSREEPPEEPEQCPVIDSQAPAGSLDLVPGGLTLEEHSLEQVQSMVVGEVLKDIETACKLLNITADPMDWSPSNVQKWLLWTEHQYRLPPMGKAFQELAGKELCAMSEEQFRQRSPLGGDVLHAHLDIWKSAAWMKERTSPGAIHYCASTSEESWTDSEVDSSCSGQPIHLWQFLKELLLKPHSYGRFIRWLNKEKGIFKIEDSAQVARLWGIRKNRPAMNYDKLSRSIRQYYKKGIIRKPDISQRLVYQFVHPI
In short: as §1

[5] = target: T5, ETV7 (Homo sapiens, UniProt Q9Y603 1-341)
T5 sequence: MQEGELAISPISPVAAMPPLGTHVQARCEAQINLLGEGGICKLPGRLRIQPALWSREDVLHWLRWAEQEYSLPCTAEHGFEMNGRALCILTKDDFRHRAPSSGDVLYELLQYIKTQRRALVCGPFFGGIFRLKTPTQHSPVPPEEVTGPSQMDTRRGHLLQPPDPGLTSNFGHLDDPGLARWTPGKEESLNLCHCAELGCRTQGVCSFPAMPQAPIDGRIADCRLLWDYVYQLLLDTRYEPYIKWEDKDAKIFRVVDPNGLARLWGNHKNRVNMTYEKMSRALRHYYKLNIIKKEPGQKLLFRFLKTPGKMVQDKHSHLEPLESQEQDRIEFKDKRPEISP
In short: as §1

[6] = target: T6, ELF5 (Homo sapiens, UniProt Q9UKW6-2 1-255)
T6 sequence: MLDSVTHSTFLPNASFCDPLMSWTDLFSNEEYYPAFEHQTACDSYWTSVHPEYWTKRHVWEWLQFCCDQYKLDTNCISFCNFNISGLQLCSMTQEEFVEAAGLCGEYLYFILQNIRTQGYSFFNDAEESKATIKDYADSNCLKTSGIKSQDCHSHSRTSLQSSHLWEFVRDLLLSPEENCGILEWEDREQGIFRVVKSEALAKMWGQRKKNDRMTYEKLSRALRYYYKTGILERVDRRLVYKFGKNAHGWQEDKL
In short: as §1

[7] = target: T7, ETV3 (Homo sapiens, UniProt P41162-2 1-143)
T7 sequence: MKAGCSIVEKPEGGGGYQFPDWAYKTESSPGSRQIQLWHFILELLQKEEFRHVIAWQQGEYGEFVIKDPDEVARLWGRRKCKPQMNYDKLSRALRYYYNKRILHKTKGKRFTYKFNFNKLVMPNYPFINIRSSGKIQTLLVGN
In short: as §1

[8] = target: ETV6 (Homo sapiens, UniProt P41212 1-452)
In short: as §1

ETV6, sequence (P41212 whole entry): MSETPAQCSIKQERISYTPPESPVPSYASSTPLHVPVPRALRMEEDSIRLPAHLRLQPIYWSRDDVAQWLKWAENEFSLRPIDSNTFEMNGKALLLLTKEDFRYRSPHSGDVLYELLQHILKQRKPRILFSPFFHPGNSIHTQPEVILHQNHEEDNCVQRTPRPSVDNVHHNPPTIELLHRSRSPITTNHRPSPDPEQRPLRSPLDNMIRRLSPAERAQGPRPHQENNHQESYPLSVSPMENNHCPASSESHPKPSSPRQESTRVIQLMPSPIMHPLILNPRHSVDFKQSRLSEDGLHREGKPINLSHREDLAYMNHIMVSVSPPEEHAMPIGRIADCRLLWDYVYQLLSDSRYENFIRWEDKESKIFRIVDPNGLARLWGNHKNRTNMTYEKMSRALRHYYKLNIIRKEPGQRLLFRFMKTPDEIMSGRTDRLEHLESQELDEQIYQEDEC

Sequence	binding signal [1]	binding signal [2]	binding signal [3]	binding signal [4]	binding signal [5]	binding signal [6]	binding signal [7]	binding signal [8]
CTGCGA	1.22 fold enrichment (6-mer frequency, TF over GST control)	1.4 fold enrichment (6-mer frequency, TF over GST control)	1.29 fold enrichment (6-mer frequency, TF over GST control)	1.37 fold enrichment (6-mer frequency, TF over GST control)	1.26 fold enrichment (6-mer frequency, TF over GST control)	1.28 fold enrichment (6-mer frequency, TF over GST control)	1.32 fold enrichment (6-mer frequency, TF over GST control)	1.29 fold enrichment (6-mer frequency, TF over GST control)
GCCTCG	1.14 fold enrichment (6-mer frequency, TF over GST control)	1.28 fold enrichment (6-mer frequency, TF over GST control)	1.31 fold enrichment (6-mer frequency, TF over GST control)	1.19 fold enrichment (6-mer frequency, TF over GST control)	1.26 fold enrichment (6-mer frequency, TF over GST control)	1.23 fold enrichment (6-mer frequency, TF over GST control)	1.28 fold enrichment (6-mer frequency, TF over GST control)	1.37 fold enrichment (6-mer frequency, TF over GST control)
AATGCG	1.18 fold enrichment (6-mer frequency, TF over GST control)	1.36 fold enrichment (6-mer frequency, TF over GST control)	1.3 fold enrichment (6-mer frequency, TF over GST control)	1.26 fold enrichment (6-mer frequency, TF over GST control)	1.21 fold enrichment (6-mer frequency, TF over GST control)	1.3 fold enrichment (6-mer frequency, TF over GST control)	1.22 fold enrichment (6-mer frequency, TF over GST control)	1.29 fold enrichment (6-mer frequency, TF over GST control)

— article PMC7862700, “An all-to-all approach to the identification of sequence-specific readers for epigenetic DNA modifications on cytosine”
